Results as given in PubChem BioAssay AID588493 (Sanford-Burnham Center for Chemical Genomics, 2011).
In all, about 360,000 compounds went through this assay and about 2,100 (0.58%) were called active. The list comes from a sample in which actives are over-represented; it also holds similar structures and randomly drawn compounds. Unmarked numbers belong to inactive results.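 The calls were made as follows: active = inhibition at 20 µM, scaled to each plate's controls, above about 33% (limit read from the data); inactive = the rest.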

Target: 26S proteasome non-ATPase regulatory subunit 14 (Homo sapiens) (UniProt O00487)
Experiment: Rpn11 (PSMD14) deubiquitinase inhibitors, primary screen, biochemical, fluorescence polarization, uHTS (AID 588493)
Details: human 26S proteasome, Ub4-pepOG fluorescence polarization; at 20 µM; active compounds read high; 20S core pre-blocked with epoxomicin

26S proteasome non-ATPase regulatory subunit 14 (Homo sapiens), sequence (O00487 whole entry, looked up): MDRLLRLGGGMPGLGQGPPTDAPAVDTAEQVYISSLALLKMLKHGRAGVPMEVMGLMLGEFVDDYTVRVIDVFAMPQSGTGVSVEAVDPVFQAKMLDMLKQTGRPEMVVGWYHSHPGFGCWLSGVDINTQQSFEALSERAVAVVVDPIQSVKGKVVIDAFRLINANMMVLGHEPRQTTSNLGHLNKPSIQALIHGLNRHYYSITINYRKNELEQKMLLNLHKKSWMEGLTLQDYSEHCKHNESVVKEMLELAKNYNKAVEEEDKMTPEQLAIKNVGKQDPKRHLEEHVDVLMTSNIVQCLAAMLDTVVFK

Compound	inhibition
C=CC[n+]1c(-c2ccc(C)cc2)csc1NNC(=O)Nc1ccccc1	42.6% (active)
Cc1nnc(N(Cc2ccco2)C(=O)c2ccno2)s1	15%
CCOc1ccc(NC(=O)c2ccc(NC(=O)COC(=O)c3ccc(NC(=O)CC#N)cc3)cc2)cc1	128% (active)
COC(=O)c1ccc(C(=O)OC)c(NC(=S)N2CCN(c3ccc(F)cc3)CC2)c1	-2.6%
N#Cc1c(-c2ccc(Cl)cc2)c2c([nH]c1=S)CCCC2	10.1%
CN=c1scc(-c2cc(OC)ccc2OC)n1/N=C/c1c(C)[nH]c2ccccc12	56.4% (active)
C=CC1=C(C(=O)O)N2C(=O)[C@@H](NC(=O)/C(=N\OCC(=O)O)c3csc(N)n3)[C@H]2SC1	-0.3%
CN(C)CCn1c2c(c(SCC(=O)Nc3ccccc3C(F)(F)F)nc1=O)CCCC2	-0.6%
CCCCCCCCc1c(O)nc(-n2[nH]c(C)c(CCO)c2=O)[nH]c1=O	11.1%
Cc1nc2ccc(C(=O)N3CCSCC3)cc2s1	93.1% (active)
COc1cccc(CNC(=O)c2nnn(CC(=O)Nc3cc(C)ccc3C)c2N)c1	-0.5%
Cc1ccc(Cl)cc1NC(=O)COC(=O)C1CCCCC1	-8.8%
CCOc1ccc(-c2nc(C)sc2CC(=O)O)cc1	-1.6%
COc1ccc(NC(=O)C(CC(C)C)NS(=O)(=O)c2ccc3c(c2)CCN3C(C)=O)cc1OC (stereo unspecified)	6.4%
COc1cc(CN(C)Cc2nc3cc(C(F)(F)F)ccc3c(=O)[nH]2)ccc1OC(F)F	5%
O=C(Cc1ccccc1)NNC(=O)C1CCN(c2ncccn2)CC1	-1.3%
C#CCNc1nc(C(C)C)nc2c1nnn2Cc1ccccc1F	-3.7%
CCCC[C@H]1COCCS(=O)(=O)N1Cc1cccc(Cl)c1	7.9%
COCC(=O)N1CCCC(C(=O)c2ccc(C(F)(F)F)cc2)C1 (stereo unspecified)	-0.9%
Fc1ccc(CNc2nc3ccccc3n3nnnc23)cc1	-38.7%
CCCCc1ccc(NC(=O)CN2C(=O)NC(Cc3ccccc3)C2=O)cc1 (stereo unspecified)	-0.4%
CC(=O)Oc1cc2c(C(=O)NCCN3CCOCC3)c(C)oc2c2ccccc12	-0.1%
COc1ccc(-c2nc3n(c2Br)CCC3)cc1	6.5%

Compound	inhibition
Cc1ccc(C(=O)N2CCCC2)c(F)c1F	-4.7%
N#Cc1cccc(NC(=O)COC(=O)c2ccccc2C(=O)c2ccc(Cl)c([N+](=O)[O-])c2)c1	-2.3%
O=C(CN1CCCC1)Nc1sc2c(c1C(=O)Nc1ccccc1)CCCC2	-13.4%
Cc1ccc(S(=O)(=O)N2CCCC2C(=O)OCc2nc3sc(C)c(C)c3c(=O)[nH]2)cc1 (stereo unspecified)	-0.8%
CCCOc1ccc(Cn2c(O)cc(=O)[nH]c2=O)cc1	65.3% (active)
CC(C)C1N=C2c3ccccc3N=C(SCC(=O)c3ccc(O)c(O)c3)N2C1=O (stereo unspecified)	-6.6%
CCC(C)Sc1nc(C)nc2c1c(=O)n(C)c(=O)n2C (stereo unspecified)	2%
O=C(OCC(=O)N1CCOCC1)c1ccc(N2CCOCC2)c([N+](=O)[O-])c1	1.7%
CCN(CC(=O)NCc1cccs1)S(=O)(=O)c1ccc(NC(C)=O)cc1	-1.7%
CC(C)(C)NC(=O)NC(=O)CN1CCC(Cc2ccccc2)CC1	2.6%
CCC(=C/c1sc2ccc3ccccc3c2[n+]1C)/C=C1\Sc2ccc3ccccc3c2N1C	70% (active)
CC(C)c1c(C(=O)N/N=C/c2ccccc2C(=O)O)nnn1-c1nonc1N	-1.4%
CC(C)C(NC(=O)c1cccc(S(=O)(=O)N2CCOCC2)c1)C(=O)NCCc1ccccn1 (stereo unspecified)	-2.1%
CCC(=O)N(C)C(c1ccccc1Cl)c1nnnn1-c1c(C)cccc1C (stereo unspecified)	2.8%
N#Cc1c(-c2cccs2)nc(SCC(=O)c2ccc(Br)cc2)[nH]c1=O	68.3% (active)
CCCS(=O)(=O)N1CCCC(C(=O)NCc2ccco2)C1 (stereo unspecified)	34.7% (active)
CCOC(=O)CSc1nnc(CNC(=O)Cc2ccccc2)n1-c1ccccc1OC	0.1%
OC(c1ccc(Cl)cc1)c1ncc(-c2ccc(Cl)cc2)[nH]1 (stereo unspecified)	-5.5%
Cc1ccc(NC(=O)NNC(=O)c2sccc2-n2cccc2)cc1	-1.9%
O=C(O)C1C2C=CC(O2)C1C(=O)NCCc1cccc(Cl)c1 (stereo unspecified)	1%
N#C/C=C1\Sc2ccccc2C(=O)N1CC(=O)N1CCN(S(=O)(=O)c2ccccc2)CC1	5.4%
COc1cccc(/C=N/NC(=O)c2[nH]nc3c2CCc2ccccc2-3)c1O	52.1% (active)
O=C(N/N=C/c1cccc(Br)c1)c1ccc(N2CCCC2=O)cc1	49.1% (active)

Compound	inhibition
CCOC(=O)NN1C(=O)c2ccccc2NC1c1ccccc1O (stereo unspecified)	-5.9%
COc1ccc(S(=O)(=O)N(C)C[C@H]2OCc3cnnn3CCCC(=O)N([C@H](C)CO)C[C@H]2C)cc1	-6.2%
Oc1c(CN2CCCC2)cc(COCc2ccccc2)c2cccnc12	49.9% (active)
Cc1c(NC(=O)CSc2nnc(-c3cccnc3)n2N)c(=O)n(-c2ccccc2)n1C	0%
CN(C)S(=O)(=O)c1ccc(C(=O)NCC2(N3CCOCC3)CCCCC2)cc1	2.6%
O=C(c1cccnc1)N(c1cc2sc(=O)oc2c2ccccc12)S(=O)(=O)c1ccccc1	2.8%
Cc1oc2c(C)c3oc(=O)c(CC(=O)N[C@@H](CC(C)C)C(=O)N[C@@H](Cc4ccccc4)C(=O)O)c(C)c3cc2c1C	71.8% (active)
O=C(CNC(=O)c1cccnc1)N/N=C/c1cc(Br)c(O)c(Br)c1	-14.1%
CCCC1C(c2ccccc2)C(C#N)(C#N)C2(C#N)CC1(N)NC2=O (stereo unspecified)	3%
NC(=O)c1cc(S(=O)(=O)NCCCc2ccco2)cs1	-4.1%
O=C(COC(=O)COc1cccc(F)c1)NCC1CCCCC1	-7.3%
CSc1ccc(C#N)cc1NC(=O)c1cccc(Cl)c1	7.6%
COc1cc(/C=C2/SC(=S)N(Cc3ccccc3)C2=O)cc(OC)c1O	49.6% (active)
Cc1ccc(NC(=O)CN2CCc3ccccc3C2)cc1C	7.2%
CCNCc1cc2cc(C)ccc2[nH]c1=O	82.8% (active)
COc1ccc(CCNC(=O)COc2cc(C)cc3oc(=O)c(C)c(C)c23)cc1OC	0%
Cc1ccc(C(=O)NCC(=O)OCc2nnc(-c3ccccc3)o2)cc1	3%
O=C(Nc1cc(Br)ccc1F)c1nc[nH]c1C(=O)NCc1ccccc1	-6.2%
O=C(c1cc(-c2ccc(Cl)s2)nc2ccccc12)N1CCOCC1	-0.8%
Cc1nnc(SCc2nc3ccccc3nc2C)s1	-1.4%
Cc1ccc(S(=O)(=O)N2C[C@H]3C(=O)C[C@@H](c4cccc5ccccc45)N(S(=O)(=O)c4ccc(C)cc4)[C@H]3C[C@H]2c2ccc(Cl)cc2)cc1	-1.4%
NC(N)=N/N=C/c1ccc(OCc2ccc(Cl)cc2Cl)cc1	51.4% (active)
C=CCNC(=O)C1CC=CCC1C(=O)O (stereo unspecified)	3.6%

Compound	inhibition
Cc1cc(OCC(=O)NCC(O)c2ccccc2)c2c(C)c(C)c(=O)oc2c1 (stereo unspecified)	-2.1%
CC(C)Cn1c(=O)c2ccccc2n2c(CCC(=O)NCc3ccccn3)nnc12	4.1%
CCc1c(C)[nH]c(=S)c(C#N)c1C	-1.9%
O=C(NCc1ccccc1Cl)C1CCN(S(=O)(=O)c2cccc3nonc23)CC1	4.7%
CCC/C=C(\CCC)C(NC(=O)Cc1ccccc1)c1ccc(C(=O)OC)cc1 (stereo unspecified)	40.7% (active)
O=C1N=C(N2CCc3ccccc3C2)S/C1=C\c1ccc(O)cc1	-9.2%
CCCNC(=O)C1(C)CCN(C(=O)c2ccccc2OC(F)(F)F)C1 (stereo unspecified)	-2.7%
O=C(CSc1cccc2cccnc12)N/N=C/c1cccnc1	71.4% (active)
CN(C)C(=O)c1ccc(NC(=O)c2ccccc2-c2ccccc2)cc1	7%
Cc1ccc(Nc2nc(N)nc(CSc3nnc(C)s3)n2)cc1	-0.4%
S=C(NCCCc1ccccc1)Nc1ccc(Br)cc1	1%
Cc1ccccc1CSCC(=O)NC(=O)NC(C)(C)C	4.3%
COCCCNC(=O)c1ccc(CNS(=O)(=O)c2ccc(NC(C)=O)cc2)cc1	-1.2%
O=C(CN1C(=O)CSc2ncccc21)N1CCOCC1	-4.6%
c1csc(-c2nnc(COc3ccc4c(c3)OCO4)o2)c1	-8.5%
O=C(NNc1c2ccccc2nc2ccccc12)c1cc2ccccc2cc1O	-5.5%
O=[N+]([O-])c1cc(S(=O)(=O)Nc2cccc(Cl)c2)ccc1N=Nc1c(O)[nH]c2ccccc12	-18%
O=C(NCc1ccc(Cl)cc1)C1CCN(S(=O)(=O)c2cccs2)CC1	4.3%
CCC(C)Cn1c(O)cc2nn(-c3nc4ccccc4s3)c(=O)c-2c1C (stereo unspecified)	95.3% (active)
COc1cccc(Nc2nnc(SCC(=O)N3CC(=O)Nc4ccccc43)s2)c1	0.5%
C/C(=N/Nc1nc(-c2ccccc2)c(CC(=O)O)s1)c1ccccc1	57.8% (active)
CCOc1cccc(/C=N/N2C(=O)CSC2=S)c1O	32.9%
